The campaign covered roughly 340,000 compounds. About 1,000 (0.29%) were called active. Rule as the data show it: inconclusive = inhibition above about 27% without an active follow-up result; inactive = below that. The list is a sample of the results. Results with a measured potency or affinity are listed apart.

The nature of the test: NS1A inhibition, H1N1 influenza, cell based functional assay (AID 504329). The note with it: percent inhibition, at 12.5 µM, active compounds read high.
As for `CCOC(=O)c1c(C)[nH]c(C)c1S(=O)(=O)N(C)CC(=O)Nc1ccccc1F`, the inhibition (in general, the drop in the measured response relative to a control, in per cent) is -8.93% (inactive).

Take `COc1ccc(OC2C(=O)N(CCc3ccc(OC)c(OC)c3)C2c2ccc3c(c2)OCO3)cc1` (stereo not given): the inhibition is 22.8% (inactive). The same measure for `Cc1cc(C)cc(OCC(O)Cn2nc(C)cc2C)c1` (stereo not given): -5.82% (inactive).

Consider `CC(C)Cc1nc(Cl)c(C#N)c2c1CCCC2`, for which the inhibition was 0.11% (inactive). To `COCC1CCN(C(=O)C2CCC(=O)N(C3CCCCCC3)C2)CC1` (stereo not given) belongs 8.12% (inactive). The same measure for `COC(=O)CN1C(=O)Nc2ccc(Cl)cc2C1c1ccccc1` (stereo not given): 4.9% (inactive); for `CC(=O)c1nn(-c2cccc(C)c2)cc1C(=O)c1cccc(Br)c1`: 2.16% (inactive); for `O=C(Nc1ccc(F)cc1)c1ccc(CSc2ccc(Cl)cc2)o1`: -1.55% (inactive).

Take `C=CCn1c(SCC(=O)C(C)(C)C)nnc1-c1ccccn1`: the inhibition was -6.69% (inactive). The same measure for `COc1ccccc1N1CCN(S(=O)(=O)c2c(C(=O)N3CCOCC3)c(C)n(C)c2C)CC1`: 6.32% (inactive); for `CCCCCOc1ccc(C(O)C(CN2CCOCC2)c2ccccc2)cc1` (stereo not given): -5.3% (inactive); for `C[C@H](CO)N1C[C@H](C)[C@@H](CN(C)Cc2ccncc2)Oc2c(NS(=O)(=O)c3ccccc3)cccc2C1=O`: -17% (inactive). The same measure for `O=C(CSc1n[nH]c(-c2ccco2)n1)Nc1ccc(F)cc1`: 7.45% (inactive); for `COc1ccc(NC(=O)CSc2ccccn2)cc1`: 4.92% (inactive); for `Cc1ccccc1NC(=O)CSc1n[nH]c(-c2ccccn2)n1`: -5.83% (inactive). To `O=C(CSc1n[nH]c(-c2ccncc2)n1)Nc1ccc(F)cc1` belongs 0.02% (inactive).

As to `COc1ccc(NC(=O)CSc2n[nH]c(-c3ccco3)n2)cc1`, the inhibition was -5.29% (inactive). To `O=C(CSc1n[nH]c(-c2cccnc2)n1)Nc1ccc(Cl)cc1` belongs 2.6% (inactive); to `O=C(CSc1n[nH]c(-c2ccncc2)n1)Nc1ccc(Cl)cc1`, -0.89% (inactive).

For `Cc1ccc(C)c(NC(=O)CSc2n[nH]c(-c3ccncc3)n2)c1`, the inhibition is -3.36% (inactive). The same measure for `C[C@@H](NC(=O)Cn1cnc2c(NCc3ccccc3)ncnc21)c1cccc2ccccc12`: -9.17% (inactive); for `CCN(CC(=O)Nc1ccccc1C(F)(F)F)C(=O)CCS(=O)(=O)c1ccc(Cl)cc1`: -2.32% (inactive); for `CC(C)CN(C(=O)CN(C)CC(=O)Nc1ccc(Cl)c(C(F)(F)F)c1)c1c(N)n(CC(C)C)c(=O)[nH]c1=O`: -3.46% (inactive). The same measure for `CN=C1CC(C)(C)CC(=O)/C1=C(/O)CCCN1C(=O)c2ccccc2C1=O`: -2.2% (inactive); for `CC12CCC(=O)N1C(C(=O)Nc1nc(-c3ccc(F)c(F)c3)cs1)CS2` (stereo not given): -0.9% (inactive).

These data come from PubChem BioAssay AID504329 (Southern Research Specialized Biocontainment Screening …, 2011).
